The list is not random: actives were taken first. Their share in the collection is about 10%.
RORg inh: qHTS for inhibitors of ROR gamma transcriptional activity; Drosophila S2 Gal4-RORgamma UAS-luciferase reporter, 20 h; Potency, µM (doses to about 53.6 µM), without a hit: at the top dose activity change, negative = inhibition, usual class: inhibitors; 310,000 tested, 5.4% active; also: % is scaled to controls: 0 for no effect and ±100 for the full control effect; nearly all actives have a fitted effect of over 60% in size
Target sequence (P51450 whole entry, looked up, the tested form may be a part): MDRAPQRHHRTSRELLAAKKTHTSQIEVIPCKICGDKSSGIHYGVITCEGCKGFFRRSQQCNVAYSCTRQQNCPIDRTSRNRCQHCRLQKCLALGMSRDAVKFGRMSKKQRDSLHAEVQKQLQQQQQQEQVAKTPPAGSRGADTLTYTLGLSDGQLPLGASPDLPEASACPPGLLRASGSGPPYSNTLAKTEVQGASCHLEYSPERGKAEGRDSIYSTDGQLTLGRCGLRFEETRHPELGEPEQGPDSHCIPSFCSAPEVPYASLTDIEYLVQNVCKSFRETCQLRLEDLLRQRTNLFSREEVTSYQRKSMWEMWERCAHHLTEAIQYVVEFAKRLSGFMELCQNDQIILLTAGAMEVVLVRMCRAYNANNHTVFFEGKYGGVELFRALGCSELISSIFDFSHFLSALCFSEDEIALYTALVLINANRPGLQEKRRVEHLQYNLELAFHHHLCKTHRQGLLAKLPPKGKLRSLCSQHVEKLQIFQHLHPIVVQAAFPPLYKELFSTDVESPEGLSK
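ROR gamma transcriptional activity was tracked as Gal4-UAS luciferase output in stably transfected Drosophila Schneider cells, with compound added 1 hr before 700 uM copper sulfate induction and a 20 hr ambient-temperature incubation.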
KB-3-1 cytotox: qHTS assay for MDR1-selective chemotherapeutics: Primary screen using the parental adenocarcinoma cell KB-3-1; Potency, µM (titrated, usually from 46.1 µM), most hits filed as cytotoxic; 400,000 tested, 1.4% active; AID 1347075, 2019; KB-3-1 viability, CellTiter-Glo ATP luminescence, 72 h; also: % is scaled to controls: 0 for no effect and ±100 for the full control effect; nearly all actives have a fitted effect of over 60% in size
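KB-3-1 cells, DMEM (no phenol red) + 10% FBS; compound by pin transfer, 72 h, 37 °C. Readout: CellTiter-Glo luminescence after 10 min. Data normalized, curve-fitted.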
SW480 rereplic: A quantitative high throughput screen for small molecules that induce DNA re-replication in SW480 colon adenocarcinoma cells | SW480 DNA re-replication, Hoechst DNA content imaging, 48 h | Potency, µM (doses to about 46.1 µM), for the others: top-dose re-replication activation, usual class: activators | 340,000 tested, 1.8% active | AID 624297, 2012; also: % of control where 0% means no effect; nearly all actives have a fitted effect of over 55% in size
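Image-based DNA-content assay: after two days of treatment, nuclei were labelled with the DNA dye Hoechst and imaged, and hits were compounds raising the count of nuclei showing high fluorescence intensity.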
KB-V1 MDR tox: qHTS assay for MDR1-selective chemotherapeutics: Primary screen using the drug-selected MDR subline cells KB-V1. KB-V1 MDR cells viability, CellTiter-Glo, 72 h. Potency, µM (doses to about 46.1 µM), hits mostly cytotoxic. 400,000 tested, 3.4% active. AID 1347076, 2019; also: % is scaled to controls: 0 for no effect and ±100 for the full control effect; nearly all actives have a fitted effect of over 60% in size
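KB-V1 MDR subline cells in DMEM (phenol-red free, 10% FBS) exposed to compounds in qHTS concentration series for 72 h at 37 degrees C. Viability read by CellTiter-Glo luminescence; concentration-effect curves fitted after normalization and correction.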
VP16 counter: VP16 counterscreen qHTS for inhibitors of ROR gamma transcriptional activity | Drosophila S2 Gal4-VP16 UAS-luciferase, luminescence, 20 h | Potency, µM (doses to about 53.6 µM), without a hit: at the highest dose activity, negative = inhibition, actives largely listed as inhibitors | 310,000 tested, 3.5% active | AID 2546, 2010;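 also: Gal4-VP16 expression switched on by copper sulfate through the metallothionein promoter; % is scaled to controls: 0 for no effect and ±100 for the full control effect; nearly all actives have a fitted effect of over 50% in size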
MCF10A rerep: A quantitative high throughput screen for small molecules that induce DNA re-replication in MCF 10a normal breast cells | MCF 10A DNA re-replication, Hoechst nuclear intensity, 48 h | Potency, µM (highest dose often 46.1 µM), for the others: at the top dose activity, positive = re-replication, hits mostly activators | 350,000 tested, 2.9% active | AID 624296, 2012; also: % of control where 0% means no effect; nearly all actives have a fitted effect of over 50% in size
* marks the source's active call; other numbers are inactive results; ! = not confirmed by another sample; [ ] = remark or other dose. Calls follow the shape of the dose curve; as a rule, active = well fitted curve in the direction sought with a large enough effect; inconclusive = small, poorly fitted or top-dose-only effect, or another doubt; inactive = no such curve, though single readings can be large; an effect the other way counts as inactive or inconclusive. Potency is read from the fitted curve at half-maximal effect.

Results for CC(C)NC(=S)NC(=O)c1ccc(-c2ccccc2)cc1 ?
RORg inh: 2.5µM*; KB-3-1 cytotox: inconclusive; SW480 rereplic: inconclusive; KB-V1 MDR tox: inconclusive; VP16 counter: 3.2µM*; MCF10A rerep: inconclusive

What do the screens show for `O=S(=O)(c1ccc(F)cc1)N1CCN(c2nc(-c3cccs3)nc3ccccc23)CC1`?
KB-3-1 cytotox: inactive; KB-V1 MDR tox: inactive

How did COc1ccc(C(CC(=O)O)NC(=O)c2ccco2)cc1 (configuration not stated) do in these assays?
RORg inh: 3%; KB-3-1 cytotox: inactive; SW480 rereplic: -3%; KB-V1 MDR tox: inactive; VP16 counter: 0%; MCF10A rerep: -179%[0.0737 µM]

What do the screens show for `O=C1C(Br)=C(c2ccccc2)C(c2ccccc2)=C1c1ccccc1`?
KB-3-1 cytotox: 6.5µM*; SW480 rereplic: 2.9µM*; KB-V1 MDR tox: inconclusive; MCF10A rerep: 3.7µM*

How did CS(=O)(=O)CCCCN=C=S do in these assays?
RORg inh: 13µM*; VP16 counter: -16%

Results for COc1cc(/C=C2\SC(=Nc3cccnc3)NC2=O)cc(OC)c1OC ?
RORg inh: 9%; KB-3-1 cytotox: inactive; SW480 rereplic: 2%; KB-V1 MDR tox: inactive; VP16 counter: -7%; MCF10A rerep: 3.7µM*

What do the screens show for `COc1cc(C(=O)NCCCNc2ccc([N+](=O)[O-])cc2)cc(OC)c1OC`?
RORg inh: inconclusive; KB-3-1 cytotox: inactive; SW480 rereplic: 3%; KB-V1 MDR tox: 21µM*; VP16 counter: 0%; MCF10A rerep: 1%

What do the screens show for `CCOC(=O)CN1NC2(CCCCCC2)NC1=S`?
RORg inh: 7.1µM*; KB-3-1 cytotox: inactive; SW480 rereplic: -7%; KB-V1 MDR tox: inactive; VP16 counter: -17%; MCF10A rerep: -2%

Results for COc1cccc(CNC(=O)c2ccc(NC(=O)N3CCCCc4ccccc43)cc2)c1 ?
KB-3-1 cytotox: inactive; KB-V1 MDR tox: inactive

What do the screens show for `CCOC(=O)CCN1C(=O)[C@H]2[C@@H]3[C@H](O)[C@H](O)CC(=O)[C@H]3CC[C@H]2C1=O`?
RORg inh: 7%[10 µM]; VP16 counter: 4%[10 µM]

Results for COCCCNC(=O)CN1C(=O)COc2ccc(S(=O)(=O)N3CCCC3)cc21 ?
KB-3-1 cytotox: inactive; KB-V1 MDR tox: inactive

What do the screens show for `C=C(C)CNC(=S)NNC(=O)c1ccco1`?
RORg inh: 3.5µM*; KB-3-1 cytotox: inactive; SW480 rereplic: 1.8µM*; KB-V1 MDR tox: inactive; VP16 counter: 5µM*; MCF10A rerep: 16µM*

What do the screens show for `COC(=O)C1=C(C)NC2=C(C(=O)CCC2)C1c1ccsc1` (configuration not stated)?
RORg inh: 5%; VP16 counter: 5%

Results for CN(C)CCCN(C(=O)c1ccc(S(=O)(=O)N2CCc3ccccc3C2)cc1)c1nc2c(F)cccc2s1 ?
RORg inh: 4.5µM*; KB-3-1 cytotox: inactive; SW480 rereplic: -5%; KB-V1 MDR tox: inactive; VP16 counter: -24%; MCF10A rerep: 0%

Results for CCC(C(=O)N1CCN(c2ccccc2)CC1)n1nc(C)c2sc3ccccc3c2c1=O (configuration not stated) ?
KB-3-1 cytotox: inactive; KB-V1 MDR tox: inactive
